Data published in PubChem BioAssay (EPA / NIEHS).
Activity calls are given as the source filed them. Rule for the calls: active = hit-call score of the fitted dose curve at least 0.9, where 1 is the maximum; inactive = score below 0.9.

Test: ATG_TCF_b_cat_CIS: Attagene CIS-FACTORIAL HepG2 Assay for human T-Cell-Factor with beta-catenin (TCF/b-cat) (AID 2282965)
Settings: HepG2 TCF/beta-catenin cis-reporter transcription, actives raise or lower the signal
Method: ATG_CIS is a cell-based, multiplexed-readout assay that uses HepG2, a human liver cell line, with measurements taken at 24 hours after chemical dosing in a 24-well plate.ATG_TCF_b_cat_CIS is one of 52 assay component(s) measured or calculated from the ATG_CIS assay. It is designed to make measurements of mRNA induction, a form of inducible reporter, as detected with fluorescence intensity signals by Reverse transcription polymerase chain reaction (RT-PCR) and Capillary electrophoresis technology.Data from the assay component ATG_TCF_b_cat_CIS was analyzed into 1 assay endpoint. This assay endpoint, ATG_TCF_b_cat_CIS, was analyzed with bidirectional fitting relative to DMSO as the negative control and baseline of activity. Using a type of inducible reporter, measures of mRNA for gain or loss-of-signal activity can be used to understand the reporter gene at the transcription factor-level as they relate to the gene TCF7 and TCF7L2 and LEF1 and TCF7L1. Furthermore, this assay endpoint can be referred to as a primary readout, because this assay has produced multiple assay endpoints where this one serves a reporter gene function. To generalize the intended target to other relatable targets, this assay endpoint is annotated to the dna binding intended target family, where the subfamily is HMG box protein.
Human liver HepG2 cells are transiently transfected with multiple reporter transcription units (MRTUs) in 6-well plates using FuGene 6 reagent (Roche; 3 ml FuGene/1 mg DNA). The MRTU constructs are regulated by a cis-regulating element (promoter). […] A major difference between the CIS and TRANS system is that in CIS activities of endogenous TFs are measured, whereas the TRANS assay evaluates changes in activities of exogenous, chimeric NR-Gal4 proteins. […] At the end of 24 hour incubation, total RNA was isolated using TriZol reagent (Invitrogen). The isolated RNA is then reverse-transcribed using oligo(dT) primer and Mo-MLV reverse transcriptase (Invitrogen) with DNAse I (Ambion) treatment for 30 min. The one-tenth of the produced cDNA was amplified by PCR using Taq DNA polymerase (Invitrogen) and two reporter sequence-specific primers. The PCR products were fluorescently labeled by primer extension with 6-arboxyfluorescein (6-FAM) 5'-labeled reporter sequence-specific primer (2 min at 95 C, 20 s at 68 C and 10 min at 72 C) and these products were digested with 5U of HpaI (New England Biolabs) for 2h at 37 C. The fragments were purified using Qiaquick PCR columns (Qiagen), analyzed on an ABI 3130xL genetic analyzer (Applied Biosystems) with peak positions identified by using a set of X-rhodamine (ROX)-labeled MapMarker1000 molecular weight standards (BioVentures). The raw capillary electrophoresis data was processed using Attagraph software (Attagene).

Compound | outcome | AC50
c1ccc2c(c1)Oc1ccccc1O2 | inactive | 
CCCCCCCCCCBr | inactive | 
C=CC(=O)[O][Sn]([CH2]CCC)([CH2]CCC)[CH2]CCC | inactive | 
CC(C)[C@@H](Nc1ccc(C(F)(F)F)cc1Cl)C(=O)OC(C#N)c1cccc(Oc2ccccc2)c1 (stereo not given in full) | inactive | 
O=S(=O)(c1ccc(Cl)cc1)c1cc(Cl)c(Cl)cc1Cl | inactive | 
O=C1C[C@@H]2OCC=C3CN4CC[C@]56c7ccccc7N1[C@H]5[C@H]2[C@H]3C[C@H]46 | inactive | 
CN(C1CCCCC1)C1CCCCC1 | inactive | 
CC(=O)CN(CC(C)=O)N=O | inactive | 
CCCCOC(=O)COC(=O)c1ccccc1C(=O)OCCCC | inactive | 
NNCCO | inactive | 
O=C(NC(=O)c1c(F)cccc1F)Nc1cc(Cl)c(OC(F)(F)C(F)C(F)(F)F)cc1Cl (stereo not given) | inactive | 
O=C(Cl)OCCOCCOC(=O)Cl | inactive | 
O=[N+]([O-])c1ccc(Cl)c([N+](=O)[O-])c1 | inactive | 
CC1(C)[C@H](/C=C2\CCSC2=O)[C@@H]1C(=O)OCc1coc(Cc2ccccc2)c1 | inactive | 
CN(N=O)C(N)=O | inactive | 
Cc1cc(Cl)ccc1N | inactive | 
NC(=O)CCl | inactive | 
CCCCC(CC)C(=O)Cl (stereo not given) | inactive | 
CS(=O)(=O)c1ccc(C(=O)C2C(=O)CCCC2=O)c(Cl)c1COCC(F)(F)F | inactive | 
C[C@]12CC[C@@H](O)C[C@@H]1CC[C@@H]1[C@@H]2CC[C@]2(C)C(=O)CC[C@@H]12 | inactive | 

Compound | outcome | AC50
O=C(N[C@H]1CN2CCC1CC2)c1ccc2c(c1)OCCO2 | inactive | 
CCN(CC)C(=O)C(Cl)=C(C)OP(=O)(OC)OC | inactive | 
COc1ccc([N+](=O)[O-])cc1O | inactive | 
Cc1ccc(OP(=O)(Oc2ccc(C)cc2C)Oc2ccc(C)cc2C)c(C)c1 | inactive | 
O=C(CCl)Nc1ccccc1 | inactive | 
Nc1nc(=S)[nH][nH]1 | inactive | 
CCOP(=S)(OCC)SCSc1cc(Cl)ccc1Cl | inactive | 
Cc1cccc(C)c1NC(=O)CN1CCCC1=O | inactive | 
Cc1ccc2nc3sc(=O)sc3nc2c1 | inactive | 
CCOC(=O)CCN(SN(C)C(=O)Oc1cccc2c1OC(C)(C)C2)C(C)C | inactive | 
CC(C)(C)c1ccccc1O | inactive | 
C[C@@H]1O[C@@H](O[C@H]2C[C@@H](O)[C@]3(CO)[C@H]4[C@H](O)C[C@]5(C)[C@@H](C6=CC(=O)OC6)CC[C@]5(O)[C@@H]4CC[C@]3(O)C2)[C@H](O)[C@H](O)[C@H]1O |  | 2.31 µM (active)
O=S(=O)(F)C(F)(F)C(F)(F)C(F)(F)C(F)(F)F | inactive | 
CC(c1ccc(O)cc1)c1ccc(O)cc1 | inactive | 
C#CCOC(=O)/C=C(C)/C=C/CC(C)CCCC(C)C (stereo not given) | inactive | 
CCCCN(CCCC)C(=S)S |  | 166 µM (active)
N#CCCC(Br)(C#N)CBr (stereo not given) |  | 51 µM (active)
CCCCOC(C)=O | inactive | 
COc1ccc(N)cc1 | inactive | 
Clc1cnc(Oc2ccc(Oc3ncc(Cl)cc3Cl)cc2)c(Cl)c1 | inactive | 
